Screens deposited in PubChem BioAssay by National Center for Advancing Translational Sciences (NCATS).
TDP1 cell noCPT – qHTS for Inhibitors of human tyrosyl-DNA phosphodiesterase 1 (TDP1): qHTS in cells in absence of CPT; 420,000 tested, 15% active; AID 686978, 2013; DT40 Tdp1-/- hTDP1 cells, no CPT, ATP luminescence, 48 h; Potency, µM (doses to about 46.2 µM), hits mostly inhibitors; also: nearly all actives have a fitted effect of over 55% in size
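Luminescent ATP content (CellTiter-Glo) served as the growth readout. Knockout chicken DT40 cells expressing human TDP1 were exposed to compounds without camptothecin for a minimum 48 hr at 37 °C.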
TDP1 cell CPT – DT40-hTDP1 cell growth loss with CPT; chicken DT40 Tdp1-/-;hTDP1 cells + 20 nM CPT, ATP luminescence, 48 h; Potency, µM (series often up to 46.2 µM), usual class: inhibitors; 420,000 tested, 12% active; AID 686979; also: nearly all actives have a fitted effect of over 55% in size
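Chicken DT40 Tdp1-/- cells stably complemented with human TDP1 were seeded at 400 cells/well in medium containing 20 nM camptothecin, exposed to pin-transferred compounds, and grown at 37 °C for at least 48 hr. Viability was read as ATP luminescence.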
HT1080 IDH1KD tx – kills HT-1080 cells with IDH1 knockdown. HT-1080 IDH1 knockdown viability, ATP luminescence, 48 h. 360,000 tested, 2% active. Potency, µM (top dose mostly 46.1 µM), actives largely listed as cytotoxic
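HT-1080-IDH1KD cells (IDH1 knocked down), 750/well in RPMI with 5% FBS, treated with compound 48 h at 37 degrees C. Viability by CellTiter-Glo luminescence, normalised to DMSO and no-cell wells; concentration-response curves classed.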
HT1080NT lethal – kills 2HG-producing HT-1080-NT fibrosarcoma cells; HT-1080-NT fibrosarcoma viability, CellTiter-Glo ATP luminescence, 48 h; Potency, µM (series often up to 46.1 µM), actives largely listed as cytotoxic; 360,000 tested, 1.6% active; AID 686970;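 also: NT is the 2HG producing partner of a matched IDH1 knockdown line; nearly all actives have a fitted effect of over 55% in size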
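750 cells/well, RPMI + 5% FBS; 2 h settle, compound pin-transfer, 48 h at 37 degrees C. CellTiter-Glo 10 min RT, luminescence. Normalized to DMSO and media-only wells.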
IL-1B inflam inh – inflammasome signaling inhibition, IL-1 beta readout. THP-1 LPS/ATP IL-1B secretion, AlphaLISA, 16 h; hits give low values. activity change, % at 57.5 µM. 360,000 tested, 4.7% active; in the data active = activity change below about -50%; inconclusive = mostly about -30% to -49%
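Secreted IL-1B measured by AlphaLISA bead assay after 16 h compound exposure of THP-1 cells; compounds (final up to 57.5 uM) added 1 h before LPS (250 ng/mL) and ATP (1.25 mM) stimulation; lower signal means less secretion.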
ALOX12 inh – ALOX12 (human) lipoxygenase inhibition. 580,000 tested, 1.1% active. purified 12hLO, xylenol orange hydroperoxide absorbance. Potency, µM (titrated, usually from 108 µM), usual class: inhibitors. P18054
Target sequence (P18054 whole entry, looked up): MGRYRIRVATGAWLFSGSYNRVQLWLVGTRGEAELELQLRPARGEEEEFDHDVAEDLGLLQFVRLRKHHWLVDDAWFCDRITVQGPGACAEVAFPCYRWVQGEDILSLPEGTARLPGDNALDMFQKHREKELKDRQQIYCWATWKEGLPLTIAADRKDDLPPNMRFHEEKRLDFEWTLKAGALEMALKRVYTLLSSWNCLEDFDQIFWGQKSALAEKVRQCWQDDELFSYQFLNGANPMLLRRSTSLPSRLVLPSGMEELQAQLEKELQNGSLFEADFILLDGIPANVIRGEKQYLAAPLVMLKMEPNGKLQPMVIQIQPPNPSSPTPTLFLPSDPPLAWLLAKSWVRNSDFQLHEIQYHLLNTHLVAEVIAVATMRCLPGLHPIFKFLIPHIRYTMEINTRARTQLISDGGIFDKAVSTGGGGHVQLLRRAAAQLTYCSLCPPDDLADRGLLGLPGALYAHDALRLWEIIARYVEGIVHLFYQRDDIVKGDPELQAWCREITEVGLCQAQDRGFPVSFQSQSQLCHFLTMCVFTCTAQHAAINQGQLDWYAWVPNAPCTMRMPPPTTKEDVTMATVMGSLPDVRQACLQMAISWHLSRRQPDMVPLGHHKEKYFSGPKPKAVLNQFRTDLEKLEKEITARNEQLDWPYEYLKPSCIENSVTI
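Purified human 12hLO (150 nM final) in 25 mM Hepes, 0.01% Triton X-100, pH 7.0 was preincubated 15 min at room temperature with compound. Then 40 uM arachidonic acid was added, 30 min. Hydroperoxide was read by Fe-XO absorbance ratio 573/405 nm.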
Of the large screens only hits and unclear results are named; the others gave an inactive call. The full list was thinned out, with hits kept by preference. Unless noted, calls follow the shape of the dose curve; as a rule, active = well fitted curve in the direction sought with a large enough effect; inconclusive = small, poorly fitted or top-dose-only effect, or another doubt; inactive = no such curve, though single readings can be large; an effect the other way counts as inactive or inconclusive.

Cc1cc(C)n(-c2cc(-c3ccccc3)nc(C)n2)n1	TDP1 cell noCPT inconclusive, TDP1 cell CPT 16.4µM
COc1cccc(CN2CC(C(=O)N3CCN(c4ccc(Cl)cc4)CC3)CCC2=O)c1 (configuration not stated)	TDP1 cell noCPT 21µM, TDP1 cell CPT 23µM
Cc1cc(-c2cc(NC(=O)Cc3c[nH]c4ccccc34)ccc2Nc2cccnc2)ccc1F	none (no result: TDP1 cell noCPT, TDP1 cell CPT, HT1080 IDH1KD tx, HT1080NT lethal, IL-1B inflam inh)
Cn1c(=O)c2c(-c3ccccc3)n(-c3ccccc3Br)cc2n(C)c1=O	TDP1 cell noCPT 5.2µM, TDP1 cell CPT 4.6µM
O=C(CCc1nnn2c1CN(C(=O)NCc1ccccc1)CC2)N1CCOCC1	none (no result: TDP1 cell noCPT, TDP1 cell CPT, HT1080 IDH1KD tx, HT1080NT lethal, IL-1B inflam inh)
COc1cc(Nc2nc3ccccc3nc2C(=O)OC(C)C)cc(OC)c1	ALOX12 inh 6.3µM (no result: TDP1 cell noCPT, TDP1 cell CPT, HT1080 IDH1KD tx, HT1080NT lethal, IL-1B inflam inh)
Cc1ccc(Cl)cc1NC(=O)c1ccccc1OCC(=O)Nc1ccc(Cl)cc1	TDP1 cell noCPT 5.8µM, TDP1 cell CPT inconclusive, HT1080NT lethal inconclusive
Cc1oc(-c2ccccc2)nc1CC(=O)NCC(C)N1CCOCC1 (configuration not stated)	none (no result: TDP1 cell noCPT, TDP1 cell CPT, HT1080 IDH1KD tx, HT1080NT lethal, IL-1B inflam inh)
COc1ccc(NC(=S)N2CCN(Cc3ccco3)CC2)c(OC)c1	TDP1 cell noCPT 13µM, TDP1 cell CPT inconclusive
COc1cccc(-c2ccc(NC(=O)C3CCCN(CCCn4nc(C)cc4C)C3)cc2)c1 (configuration not stated)	TDP1 cell noCPT inconclusive, TDP1 cell CPT 18µM, HT1080 IDH1KD tx inconclusive, HT1080NT lethal inconclusive
Cc1cc(C(F)(F)F)nn1CC(=O)N1CCCCCCN(C)C(=O)[C@@H]2CCC[C@@H]21	none (no result: TDP1 cell noCPT, TDP1 cell CPT, HT1080 IDH1KD tx, HT1080NT lethal, IL-1B inflam inh)
Cc1nc2ccc(S(=O)(=O)N(CC(=O)Nc3ccc(Cl)cc3)Cc3ccccc3)cc2s1	TDP1 cell noCPT 14.6µM, TDP1 cell CPT inconclusive (no result: HT1080 IDH1KD tx, HT1080NT lethal, IL-1B inflam inh)
Cc1ccc(Cl)cc1NC(=O)c1cc(-c2ccc3c(c2)OCCO3)on1	TDP1 cell noCPT inconclusive, TDP1 cell CPT 15µM (no result: HT1080 IDH1KD tx, HT1080NT lethal, IL-1B inflam inh)
CCOCCCNC(=O)c1cc(Sc2ccc(C)cc2)nc2ccccc12	TDP1 cell noCPT inconclusive, IL-1B inflam inh inconclusive
CN(C(=S)NC(=O)C12CC3CC(CC(C3)C1)C2)c1ccc(O)cc1	TDP1 cell noCPT 4.6µM, TDP1 cell CPT 5.8µM, ALOX12 inh inconclusive
COC(=O)c1cc(Nc2cc(C)nc3ncnn23)cc(C(=O)OC)c1	none
Cc1ccc(S(=O)(=O)CC(=O)N2CCN(c3ccc([N+](=O)[O-])cc3)CC2)cc1	TDP1 cell noCPT inconclusive, TDP1 cell CPT 13µM, ALOX12 inh inconclusive
CN(C)c1ccc(C(=O)Nc2cccc(-c3nc4cccnc4s3)c2)cc1	TDP1 cell noCPT 10µM, TDP1 cell CPT 5.8µM (no result: HT1080 IDH1KD tx, HT1080NT lethal, IL-1B inflam inh)
COc1ccccc1NS(=O)(=O)c1cc(NC(=O)c2cc[n+]([O-])cc2)ccc1N1CCCC1	TDP1 cell noCPT inconclusive, TDP1 cell CPT inconclusive, ALOX12 inh inconclusive
Cc1ccc(-c2cc(Nc3ccc(C(=O)N(C)Cc4ccccc4)cc3)ncn2)cc1	none (no result: TDP1 cell noCPT, TDP1 cell CPT, HT1080 IDH1KD tx, HT1080NT lethal, IL-1B inflam inh)
CCCN(C(=O)c1ccc(OC(F)(F)F)cc1)c1c(N)n(Cc2ccccc2)c(=O)[nH]c1=O	none (no result: TDP1 cell noCPT, TDP1 cell CPT, HT1080 IDH1KD tx, HT1080NT lethal, IL-1B inflam inh)
CCn1c(CSc2n[nH]c(-c3ccccc3)n2)nc2cc(S(=O)(=O)N3CCCCC3)ccc21	none (no result: TDP1 cell noCPT, TDP1 cell CPT, HT1080 IDH1KD tx, HT1080NT lethal, IL-1B inflam inh)
COc1ccc(NC(=O)CS(=O)(=O)c2cccc(Cl)c2)cc1	TDP1 cell noCPT 23µM, TDP1 cell CPT inconclusive
Cc1ccc(C(=O)Nc2nc3ccccc3n3nnnc23)cc1	none
CN(C)c1ccc(C(=O)NNC(=O)C23CC4CC(CC(C4)C2)C3)cc1	TDP1 cell noCPT inconclusive
